The source of these data is PubChem BioAssay (NCI).

This is part of a sample that, as a whole, favours compounds with a hit. Of some 83,000 tested, about 20% had one in any assay.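 Single-concentration screen, 48 h exposure, 96-well plates. Endpoint: percent growth. Below 10 = active.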 Active and inactive are the calls of the source.

For the test, the system named is SNB-19 CNS. The test can be described thus: NCI-60 one-dose screen, 48 h (100 = growth as untreated, 0 = no growth, -100 = all killed). The note with it: 10 µM unless noted.
`Clc1ccccc1/C=C/c1nn2c(-c3ccncc3)nnc2s1`: the growth is 99.6% (inactive). The value for `COc1ccc(/C=N/Nc2nc(Nc3ccccc3)nc(Nc3ccc(S(N)(=O)=O)cc3)n2)cc1` was 86.3% (inactive); that for `CS(=O)c1nccc(-c2c(-c3ccc(F)c(OCc4ccccc4)c3)nc3sccn23)n1` (stereo not drawn) was 93.3% (inactive).

With `COc1ccc(-c2cc(-c3cccc4ccccc34)n3c(n2)nc2ccccc23)cc1`, the growth was 39.9% (inactive). For the compound `COc1ccc2c(c1)c(-c1nn3c(=O)cc(-c4ccccc4)nc3s1)cn2C`, the growth was 39.1% (inactive). `CC1(C)CC[C@]2(C(=O)N3CCCNCC3)CC[C@]3(C)C(=CC[C@@H]4[C@@]5(C)CCC(=O)C(C)(C)[C@@H]5CC[C@]43C)[C@H]2C1`: the growth is 98% (inactive). For `CCOC(=O)C1=C(C)Nc2nnc(Nc3ccccc3)n2C1c1ccccc1` (stereo not drawn), the growth was 81.6% (inactive).

Turning to `Cc1nc(-c2cc3ccccc3c(N3CCN(C)CC3)n2)cs1`, the growth is 90.1% (inactive). On to `Nc1n[nH]c2cccc(C#Cc3cccc(NC(=O)c4cccc(OC(F)(F)F)c4)c3)c12`, for which the growth was 81.3% (inactive). `COc1c([C@@H](CC(C)C)OC(C)=O)ccc2c1C(=O)OCc1cc(C)cc(O)c1O2`: the growth is 36.3% (inactive).

Turning to `O=C1CSC(=O)N1Cc1cc2ccccc2nc1Cl`, the growth was 99.8% (inactive). To `O=C1Nc2ccc(Cl)cc2/C1=C/c1ccc(OCc2ccc(Br)cc2F)cc1` belongs 100% (inactive); to `COc1cc2oc(-c3cccc(NC(=O)c4cc(NC(=O)[C@H](C)N)ccc4Cl)c3)cc(=O)c2c(OC)c1OC`, 88.8% (inactive). The value for `COc1cc2oc(-c3cccc(NC(=O)c4cc(NC(=O)[C@H](C)NC(=O)OC(C)(C)C)ccc4C)c3)cc(=O)c2c(OC)c1OC` was 65.4% (inactive); that for `C/C(=C(/C)C1CC1CCN(C(=O)c1ccc([N+](=O)[O-])cc1)S(=O)(=O)c1ccc(C)cc1)C1CCCCC1` (stereo not drawn) was 92.5% (inactive); that for `CN1CCN(c2nc(-c3cnc4ccccc4n3)cc3ccccc23)CC1` was 81.1% (inactive). With `CCNC(=O)Oc1ccc(/C(=C(/C)c2ccccc2)c2ccc(OCCN3CCCC3)cc2)cc1`, the growth is 79% (inactive). In the case of `O=C(CSc1nnc(-c2cccs2)n1-c1ccccc1)Nc1ccc(F)cc1`, the growth was 91% (inactive). To `NS(=O)(=O)Oc1ccc2nc(Nc3ccc(F)c(F)c3)ccc2c1` belongs 102% (inactive). With `C#C[C@]1(O)CC[C@H]2[C@@H]3CC=C4c5sc(Nc6cccc(C)n6)nc5CC[C@]4(C)[C@H]3CC[C@@]21C`, the growth was 18.5% (inactive). The value for `COc1ccc([C@H]2[C@H](O)C(=O)N2c2cc(OC)c(OC)c(OC)c2)cc1O` was 29% (inactive); that for `COc1cc(-c2nc(SCc3ccc(C)cc3)[nH]c(=O)c2C#N)ccc1OCc1ccccc1` was 97.2% (inactive). The value for `CCOC(=O)Nc1cccc(-n2cnc3cc(-c4ccc(O)cc4)ccc32)c1` was 27.1% (inactive); that for `COc1cc(O)c2c(c1)[C@H]1O[C@@H]1C[C@H](O)[C@H](O)C(=O)/C=C\C[C@H](C)OC2=O` was 81.3% (inactive). `CN1CCN(c2ccc(C(=O)/C=C/c3ccc(Cl)c(C(F)(F)F)c3)cc2)CC1`: the growth is 73.7% (inactive). Turning to `Cc1ccccc1NC1CC(=O)N(c2ccc(Cl)cc2Cl)C1=O` (stereo not drawn), the growth is 95.6% (inactive). To `C/C(=C(/c1ccc(O)cc1)c1ccc(OCCN(C)C)cc1)c1ccc(Cl)cc1` belongs 59.7% (inactive); to `C=CCn1c(SCC(=O)Nc2cccc(C(=O)/C=C/c3ccc(Cl)cc3)c2)nc2ccccc2c1=O`, 86.9% (inactive); to `Cc1nn(-c2ccc(Br)cc2)c2nc(CCl)[nH]c(=O)c12`, 97.1% (inactive).

Take `Cc1cc2nc(C(Cl)Cl)nc(-c3ccco3)n2n1`: the growth is 62.8% (inactive). Take `C=CCn1c(SCC(=O)c2ccc(OC)cc2)nnc1-c1ccc(OC)cc1`: the growth is 99.7% (inactive). Consider `ClC(Cl)c1nc(-c2cccs2)n2nc(-c3ccccc3)cc2n1`, for which the growth is -5.22% (active). To `COc1cc2c3c(n(CCCNC4CCCCC4)c(=O)c2cc1OC)-c1cc2c(cc1C3=O)OCO2` belongs 2.72% (active); to `C#CCOc1ccc(/C=N/Nc2nc(-c3cc(Cl)ccc3Cl)cs2)cc1`, 104% (inactive). The value for `CS(=O)(=O)c1ccc2c(c1)c1c(n2S(=O)(=O)c2ccc(Cl)cc2)CCCC1` was 30.1% (inactive); that for `CC(=O)NC(C)(C)C(=O)N1CCC[C@H]1C(=O)NC(C)(C)C(=O)N[C@@H](C)C(=O)NC(C)(C)C(=O)NC(C)(C)C(=O)N[C@@H](CCC(N)=O)C(=O)NC(C)(C)C(=O)N[C@H](C(=O)NC(C)(C)C(=O)NCC(=O)N[C@@H](CC(C)C)C(=O)NC(C)(C)C(=O)N1CCC[C@H]1C(=O)N[C@H](C(=O)NC(C)(C)C(=O)NC(C)(C)C(=O)N[C@@H](CCC(N)=O)C(=O)N[C@@H](CCC(N)=O)C(=O)N[C@H](CO)Cc1ccccc1)C(C)C)C(C)C` was 19.1% [4.25 µM] (inactive). As to `Cc1cn(-c2cc(NC(=O)c3cncc(C#Cc4cnc5ccc(O[C@@H]6CCOC6)nn45)c3)cc(C(F)(F)F)c2)cn1`, the growth was -7.45% (active). The value for `O=C(O)CNS(=O)(=O)c1ccc(Oc2ccc(S(=O)(=O)NCC(=O)O)cc2)cc1` was 98.1% (inactive).
